GSTO1 counter – blocks human GSTO1 in RBBP9 counter-screen. recombinant GSTO1, activity-based probe fluorescence polarization. 1.1% of 300,000 active. inhibition, % at 5.96 µM. P78417;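 active = inhibition above the campaign mean inhibition plus 3 SD, cut at about 35% in these data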;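 also: 0% = GSTO1-1 with DMSO and 100% = wells lacking GSTO1-1 enzyme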
LYPLA1 counter – LYPLA1 (human) inhibition in PME1 counter-screen; recombinant LYPLA1, FP-Rh probe fluorescence polarization; inhibition, % at 5.9 µM; 0.16% of 320,000 active;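 active = inhibition above the mean of all tested compounds plus 3 SD, set per campaign, cut at about 14% in these data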;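 also: inhibitors block serine hydrolase probe labeling of LYPLA1 so polarization falls; 0% = enzyme with DMSO and 100% = wells lacking LYPLA1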
Target sequence (O75608 whole entry, looked up): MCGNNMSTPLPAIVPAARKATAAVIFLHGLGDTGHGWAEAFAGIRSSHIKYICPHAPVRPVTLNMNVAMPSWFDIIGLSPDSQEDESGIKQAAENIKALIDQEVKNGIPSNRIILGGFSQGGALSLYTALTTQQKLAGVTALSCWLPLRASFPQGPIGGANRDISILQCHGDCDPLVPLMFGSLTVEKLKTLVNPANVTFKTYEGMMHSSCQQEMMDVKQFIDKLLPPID
LYPLA2 inh – LYPLA2 (human) inhibition in PME1 counter-screen. O95372. recombinant LYPLA2, FP-Rh probe fluorescence polarization. inhibition, % at 5.9 µM. 0.38% of 320,000 active;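 active = inhibition above the screen-wide mean plus 3 SD, limit set per campaign, cut at about 26% in these data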;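 also: 0% = LYPLA2 with DMSO and 100% = wells lacking LYPLA2 enzyme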
Fam108B counter – blocks mouse Fam108B hydrolase in RBBP9 counter-screen. recombinant Fam108B, FP-Rh probe fluorescence polarization. inhibition, % at 9.51 µM. 0.33% of 300,000 active. AID 1947;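 active = inhibition above the screen mean inhibition plus 3 SD, computed separately per campaign, cut at about 18% in these data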;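 also: inhibitors lower polarization as less probe binds the enzyme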
PREPL inhibitor – inhibits the human prolyl oligopeptidase-like enzyme; recombinant PREPL, fluorescence polarization activity-based probe; 0.68% of 320,000 active; AID 2751; inhibition, % at 5.96 µM; in the data active = inhibition above about 43%;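 also: 0% = enzyme with DMSO and 100% = wells lacking enzyme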
PME-1 inh – blocks human protein phosphatase methylesterase 1 | Q9Y570 | recombinant PME-1, FP-Rh probe fluorescence polarization | inhibition, % at 5.9 µM | 0.53% of 320,000 active;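 active = inhibition above the campaign mean of all compounds plus 3 SD, cut at about 26% in these data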;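 also: competitive labeling of PME-1 active site by serine hydrolase directed probe; 0% = PME-1 with DMSO and 100% = wells lacking PME-1 enzyme; inhibitors block probe labeling so polarization falls and inhibition rises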
Target sequence (Q9Y570 whole entry, looked up): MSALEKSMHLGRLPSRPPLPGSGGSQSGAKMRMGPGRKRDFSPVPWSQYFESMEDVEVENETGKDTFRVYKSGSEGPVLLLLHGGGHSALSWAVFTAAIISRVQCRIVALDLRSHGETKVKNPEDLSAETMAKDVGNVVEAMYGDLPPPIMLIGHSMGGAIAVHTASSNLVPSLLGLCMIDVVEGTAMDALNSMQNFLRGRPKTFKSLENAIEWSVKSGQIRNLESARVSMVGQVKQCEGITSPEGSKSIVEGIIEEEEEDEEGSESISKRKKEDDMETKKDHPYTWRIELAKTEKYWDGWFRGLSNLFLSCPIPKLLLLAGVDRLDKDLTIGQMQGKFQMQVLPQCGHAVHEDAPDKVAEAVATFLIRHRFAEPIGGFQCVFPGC
GSTO1 confirm – confirmation of human GSTO1 inhibitors | shares compounds with GSTO1 counter | recombinant GSTO1, probe fluorescence polarization | inhibition, % at 5.96 µM | 54% of 2,400 active;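 active = inhibition above the primary screen's cutoff, its mean inhibition plus 3 SD, cut at about 35% in these data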;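 also: loss of polarization as inhibitors block binding of rhodamine sulfonate ester activity probe; 0% = GSTO1 with DMSO and 100% = wells lacking GSTO1 enzyme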
LYPLA1 conf – counter-screen for PME1 inhibitors: confirmation of human LYPLA1 inhibitors; inhibition, % at 5.9 µM; shares compounds with LYPLA1 counter; recombinant LYPLA1, FP-Rh probe fluorescence polarization; 69% of 480 active;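 active = mean inhibition across replicates above the hit cutoff set in the primary screen, cut at about 15% in these data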;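 also: loss of FP-Rh probe labeling of LYPLA1 seen as lower polarization; 0% = LYPLA1 with DMSO and 100% = wells lacking LYPLA1 enzyme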
* = called active by the depositor; · = no result shown. The list is not random: actives were taken first. Their share in the collection is about 2%.

SMILES	GSTO1 counter	LYPLA1 counter	LYPLA2 inh	Fam108B counter	PREPL inhibitor	PME-1 inh	GSTO1 confirm	others
O=C1CC(NC(=O)C(F)(F)F)=NN1c1ccccc1	44*	-2	-8	-1	9	-5	10
O=c1cc(-c2ccc(F)cc2)[nH][nH]1	41*	-1	2	5	2	3	7
O=C(NCCc1ccc(O)c(O)c1)C1COc2ccccc2O1 (centres undefined)	55*	-4	-6	4	13	2	9
O=C(COC(=O)/C=C/c1ccc(F)cc1)Nc1nnc(-c2ccccc2)o1	·	-3	-7	·	16	2	·
CC(NC(=O)c1ccco1)C(=O)N1CCN(c2cccc(C(F)(F)F)c2)CC1 (centres undefined)	·	34*	17	·	16	11	·	LYPLA1 conf=45*
CN(CC(=O)Nc1ccc(F)cc1)C(=O)CSc1nnc(Cc2ccccc2)o1	·	·	·	·	11	·	·
O=C(Nc1ccc2c(c1)CCC2)c1cc(=O)[nH]c2ccccc12	4	1	2	-2	3	-3	·
CC(C)(C)N=C1SCC(C)(/C=N/O)S1 (centres undefined)	42*	-2	-1	-3	3	-15	9
COc1ccc(Br)cc1S(=O)(=O)N(CC(=O)N1CCN(C)CC1)c1ccccc1	0	3	5	-2	10	1	·
Cc1nnc(SCC(=O)c2cc(C)n(-c3c(C)n(C)n(-c4ccccc4)c3=O)c2C)s1	38*	-1	-7	6	1	-7	27
N#Cc1c(NC(=O)CN2CCN(C(=O)c3ccco3)CC2)sc2c1CCCCC2	2	51*	18	0	16	2	·	LYPLA1 conf=56*
CCOC(=O)CCCSc1nnc(CCCCCN2C(=O)c3cccc4cccc(c34)C2=O)o1	-2	45*	20	-5	7	-4	·	LYPLA1 conf=52*
CC(=O)c1c(Cl)nc2ccc(Br)cc2c1-c1ccccc1	-5	-3	0	-2	-11	-7	·
C=CCN1C(=O)/C(=C2/Sc3ccccc3N2CC)SC1=S	-3	-3	-5	-4	-5	-3	·
O=C1CCCC(O)=C1C=Nc1ccc(O)cc1	60*	-6	1	-3	8	-7	2
Cc1nnc2ccc(N3CCN(C(=O)c4ccccc4)CC3)nn12	0	1	-5	1	4	-1	·
Nc1nc(CSC(=S)N2CCN(c3ccccc3)CC2)nc(Nc2ccccc2)n1	-12	-6	-5	-6	-50	-5	·
CN(CC(=O)Nc1cccc(F)c1)CC(=O)NC(c1ccccc1)c1ccccc1	·	-5	-15	·	0	9	·
COc1ccc(C)cc1NCc1cc(=O)oc2cc(-c3ccccc3)c(O)cc12	5	2	-1	-4	5	-5	·
Cc1nnc2c(SC(C)C)nc3ccccc3n12	42*	0	5	3	-6	-3	5
COCCNC(=O)/C(C#N)=C/c1ccc(OCc2ccccc2)cc1	-1	-1	5	-3	-25	-3	·
COC(=O)c1c(C)[nH]c(C(=O)COC(=O)CCNS(=O)(=O)c2cccc(C(F)(F)F)c2)c1C	·	-4	0	·	2	0	·
O=C(O)CCC(=O)N1N=C(c2ccccc2)CC1c1cccs1 (centres undefined)	-1	0	-1	-2	-1	0	·
Cc1c(Br)c(O)c(Br)c(O)c1/C=N/n1c(-c2ccccc2)n[nH]c1=S	58*	-5	2	3	0	-12	35*
O=C(O)/C=C\C(=O)Nc1ccc(N2CCN(c3cccc(Cl)c3)CC2)cc1	45*	2	6	0	28	7	7
SMILES	GSTO1 counter	LYPLA1 counter	LYPLA2 inh	Fam108B counter	PREPL inhibitor	PME-1 inh	GSTO1 confirm	others
Cc1onc(-c2ccccc2Cl)c1C(=O)NCc1ccc2c(c1)cc(C)n2C	13	16*	22	8	30	23	·	LYPLA1 conf=13
CCOc1ccccc1NC(=O)Nc1ccc2c(c1)OCO2	2	-2	0	1	7	9	·
O=C(COc1ccccc1)Nc1ccc(N2CCN(C(=O)c3ccco3)CC2)cc1	8	-2	1	0	42	-7	·
CNC(=O)CSc1nnc(-c2ccco2)n1-c1cccc(OC)c1	-1	-1	-1	3	1	-1	·
CC(C)(C)c1ccc(C(=O)NC(=O)COC(=O)c2ccc(Br)o2)cc1	·	·	·	·	11	·	·
COc1ccccc1N(CC(=O)NC1CCCC1)C(=O)CNC(=O)c1cccs1	5	0	-4	-2	-9	-4	·
Cc1[nH][nH]c(=O)c1N=Nc1ccc(Br)c(Cl)c1	10	24*	11	10	14	11	·	LYPLA1 conf=18*
Cn1ccnc1COc1ccc(/C=N/O)cc1	9	-1	1	-4	4	-1	·
CNc1oc(-c2cccc3ccccc23)nc1C#N	1	17*	7	6	11	6	·	LYPLA1 conf=5
COc1cc(/C=N/N2CCN(Cc3ccc(Cl)cc3)CC2)cc(Br)c1O	4	49*	22	-1	19	2	·	LYPLA1 conf=54*
CCOC(=O)c1cnc(-n2[nH]c(C)cc2=O)[nH]c1=O	42*	-6	-4	-3	4	-8	4
CCCCCN(C(=O)CCC(=O)OCC(=O)c1ccc(C(C)CC)cc1)c1c(N)n(CCCC)c(=O)[nH]c1=O (centres undefined)	6	-1	-3	4	9	-6	·
O=C(CN1CCN(C(=O)c2ccco2)CC1)Nc1cc(C(F)(F)F)ccc1Cl	-2	91*	11	-3	4	0	·	LYPLA1 conf=92*
Cc1cc(C(=O)NNC(=S)NC(=O)/C=C/c2ccccc2Cl)n[nH]1	58*	-1	5	-2	16	9	10
CCCCCCC(=O)N=Nc1c(O)[nH]c2ccc([N+](=O)[O-])cc12	4	2	7	0	-2	-4	·
COc1ccc(OC)c(CNC(=O)CCCc2cn(C)c3ccccc23)c1	2	2	3	-2	1	1	·
CC(C)N(C(=O)[C@H]1CC(CC(=O)NCc2cccc(C(F)(F)F)c2)C(=O)N2CCc3c([nH]c4ccccc34)[C@]12C)C(C)C (some centres undefined)	·	·	·	·	27	·	·
COc1ccc(CCNC(=O)COC(=O)C2CC2)cc1OC	·	·	·	·	4	·	·

From PubChem
